Results on five compounds are retold here after PubChem BioAssay.

Structures are written as SMILES. The source made the active and inactive calls.

Assay [1] in a line: binders of probe aFSTL3 on microarray, primary screen, stem cell growth factor project, biochemical, small-molecule microarray, fluorescence 635/667 (AID 1064).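 Further: measures binding of the biotinylated anti-FSTL3 antibody to printed compounds.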 To be noted: higher = more signal.
The nature of assay [2]: binders from COS7 lysate, DM2A8 probe, primary screen, torsin A project, cell lysate, small-molecule microarray, fluorescence 635/667 (AID 1065). The settings on record: higher = more signal, COS7 lysate expressing mutant human TOR1A.
The nature of assay [3]: binders of probe aFGF2 on microarray, primary screen, stem cell growth factor project, biochemical, small-molecule microarray, fluorescence 635/667 (AID 1067).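 Further: measures binding of biotinylated aFGF2 protein to printed compounds on slides; z-score merges feature fluorescence and signal-to-noise across triplicate slides.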 The settings on record: higher = more signal.
Assay [4] is described as follows: binders of probe aFGF10 on microarray, primary screen, stem cell growth factor project, biochemical, small-molecule microarray, fluorescence 635/667 (AID 1071).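 Further: score merges 667 nm spot intensity and signal to noise from triplicate slides.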 To be noted: higher = more signal.
Assay [5] has as its target Neurogenic locus notch homolog protein 2 (Homo sapiens) (UniProt Q04721). The assay is described as follows: Notch2 binders on small-molecule microarrays, primary screen, biochemical, small-molecule microarray, 635 nm fluorescence, stem cell growth factors (AID 1073). To be noted: Notch2 binding, higher = more signal.
Assay [6] addresses Pro-neuregulin-1, membrane-bound isoform (Homo sapiens) (UniProt Q02297). The assay is described as follows: NRG1 binders on small-molecule microarrays, primary screen, psychiatric disease protein project, biochemical, small-molecule microarray, fluorescence 635/667 (AID 1075).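 Further: score combines 667 nm spot fluorescence with signal to noise.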 To be noted: NRG1 binding, 635 nm fluorescence, higher = more signal.
For assay [7], the system named is Neuregulin-1 EGF-like domain. In words: binders of neuregulin-1 EGF-like domain, primary screen, biochemical, small-molecule microarray, 635 nm fluorescence (AID 1081).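 Further: binding of the protein to compounds printed on small-molecule microarray slides.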 The settings on record: small-molecule microarray binding, higher = more signal.
Assay [8] is described as follows: FRG1 promoter luciferase signal modulators, primary screen, FRG1 inhibition for FSHD, cell-based, C2C12 myotubes, firefly/Renilla luciferase, luminescence (AID 1084). To be noted: higher = more signal, called active from +8 up or from −8 down.
The nature of assay [9]: binders of probe aFST on microarray, primary screen, stem cell growth factor project, biochemical, small-molecule microarray, fluorescence 635/667 (AID 1086).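 Further: score merges 667 nm fluorescence with signal-to-noise of each printed compound spot.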 To be noted: higher = more signal.
A short description of assay [10]: binders of probe aHhip on microarray, primary screen, stem cell growth factor project, biochemical, small-molecule microarray, fluorescence 635/667 (AID 1087).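 Further: score merges spot fluorescence at 667nm with spot signal to noise ratio.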 The settings on record: higher = more signal.
Assay [11] deals with PRMT1 (protein arginine N-methyltransferase 1). In words: PRMT1 binders on small-molecule microarrays, primary screen, biochemical, small-molecule microarray, 635 nm fluorescence (AID 1088).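 Further: binding of Prmt1 protein to compounds spotted on small-molecule microarray slides.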 The settings on record: small-molecule microarray binding, higher = more signal.
Assay [12] is described as follows: yeast growth modulation, basal conditions, primary screen, YJM789 clinical isolate, OD600, 24 h (AID 1089).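 Further: growth of clinical yeast isolate S. cerevisiae YJM 789 seeded 1000 cells per well; test concentration not given here.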 The settings on record: S. cerevisiae YJM789 growth, higher = more signal, called active from +8 up or from −8 down.
Assay [13] is described as follows: fission yeast growth modulation, primary screen, strain 972, OD600, 24 h, no modulator (AID 1090).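 Further: basal condition with compound alone and no growth modifier present; test concentration not given here.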 The settings on record: S. pombe 972 growth, higher = more signal, called active from +8 up or from −8 down.
Assay [14] can be described thus: S. cerevisiae growth modulation with rapamycin, primary screen, strain BY4716, OD600, 96 h (AID 1091). Further: test concentration not given here. To be noted: higher = more signal, called active from +8 up or from −8 down.
Assay [15] has as its target Torsin-1A-interacting protein 2 (Homo sapiens) (UniProt Q8NFQ8). The assay is described as follows: LULL1 binders on small-molecule microarray, primary screen, cell lysate, human LULL1 lysate, 635/667 nm fluorescence (AID 1092).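 Further: probe is lysate of COS7 cells overexpressing human LULL1; score merges per-feature 667 nm fluorescence with signal-to-noise.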 To be noted: hLULL1 lysate binding, 635 nm fluorescence, higher = more signal.
The nature of assay [16]: E. coli growth modulation, two-sided OD650, primary screen, E. coli filamentation project, strain DRC41, 24 h (AID 1093).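 Further: MC1000 strain lacking acrAB efflux and sulA so SOS filamentation is blocked; test concentration not given here.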 The settings on record: OD650, 24 h, higher = more signal, called active from +8 up or from −8 down.
Assay [17] is described as follows: small-molecule microarray binders of probe aLefty2, primary screen, biochemical, biotinylated probe, 635/667 nm fluorescence (AID 1094).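 Further: score merges spot fluorescence near 667 nm with spot signal-to-noise ratio.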 The settings on record: higher = more signal.
Assay [18] relates to Noggin (protein binding on small-molecule microarray). The assay is described as follows: Noggin binders on small-molecule microarray, primary screen, biochemical, 635/667 nm fluorescence (AID 1095).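 Further: score merges 667 nm feature fluorescence with signal to noise over triplicate slides.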 The settings on record: 635 nm fluorescence, higher = more signal.
The target of assay [19] is Neurogenic locus notch homolog protein 3 (Homo sapiens) (UniProt Q9UM47). The assay is described as follows: NOTCH3 binders on small-molecule microarray, primary screen, biochemical, 635/667 nm fluorescence (AID 1096). The settings on record: NOTCH3 binding, 635 nm fluorescence, higher = more signal.
Chain of Neurogenic locus notch homolog protein 3 (Homo sapiens) (Q9UM47 whole entry, looked up): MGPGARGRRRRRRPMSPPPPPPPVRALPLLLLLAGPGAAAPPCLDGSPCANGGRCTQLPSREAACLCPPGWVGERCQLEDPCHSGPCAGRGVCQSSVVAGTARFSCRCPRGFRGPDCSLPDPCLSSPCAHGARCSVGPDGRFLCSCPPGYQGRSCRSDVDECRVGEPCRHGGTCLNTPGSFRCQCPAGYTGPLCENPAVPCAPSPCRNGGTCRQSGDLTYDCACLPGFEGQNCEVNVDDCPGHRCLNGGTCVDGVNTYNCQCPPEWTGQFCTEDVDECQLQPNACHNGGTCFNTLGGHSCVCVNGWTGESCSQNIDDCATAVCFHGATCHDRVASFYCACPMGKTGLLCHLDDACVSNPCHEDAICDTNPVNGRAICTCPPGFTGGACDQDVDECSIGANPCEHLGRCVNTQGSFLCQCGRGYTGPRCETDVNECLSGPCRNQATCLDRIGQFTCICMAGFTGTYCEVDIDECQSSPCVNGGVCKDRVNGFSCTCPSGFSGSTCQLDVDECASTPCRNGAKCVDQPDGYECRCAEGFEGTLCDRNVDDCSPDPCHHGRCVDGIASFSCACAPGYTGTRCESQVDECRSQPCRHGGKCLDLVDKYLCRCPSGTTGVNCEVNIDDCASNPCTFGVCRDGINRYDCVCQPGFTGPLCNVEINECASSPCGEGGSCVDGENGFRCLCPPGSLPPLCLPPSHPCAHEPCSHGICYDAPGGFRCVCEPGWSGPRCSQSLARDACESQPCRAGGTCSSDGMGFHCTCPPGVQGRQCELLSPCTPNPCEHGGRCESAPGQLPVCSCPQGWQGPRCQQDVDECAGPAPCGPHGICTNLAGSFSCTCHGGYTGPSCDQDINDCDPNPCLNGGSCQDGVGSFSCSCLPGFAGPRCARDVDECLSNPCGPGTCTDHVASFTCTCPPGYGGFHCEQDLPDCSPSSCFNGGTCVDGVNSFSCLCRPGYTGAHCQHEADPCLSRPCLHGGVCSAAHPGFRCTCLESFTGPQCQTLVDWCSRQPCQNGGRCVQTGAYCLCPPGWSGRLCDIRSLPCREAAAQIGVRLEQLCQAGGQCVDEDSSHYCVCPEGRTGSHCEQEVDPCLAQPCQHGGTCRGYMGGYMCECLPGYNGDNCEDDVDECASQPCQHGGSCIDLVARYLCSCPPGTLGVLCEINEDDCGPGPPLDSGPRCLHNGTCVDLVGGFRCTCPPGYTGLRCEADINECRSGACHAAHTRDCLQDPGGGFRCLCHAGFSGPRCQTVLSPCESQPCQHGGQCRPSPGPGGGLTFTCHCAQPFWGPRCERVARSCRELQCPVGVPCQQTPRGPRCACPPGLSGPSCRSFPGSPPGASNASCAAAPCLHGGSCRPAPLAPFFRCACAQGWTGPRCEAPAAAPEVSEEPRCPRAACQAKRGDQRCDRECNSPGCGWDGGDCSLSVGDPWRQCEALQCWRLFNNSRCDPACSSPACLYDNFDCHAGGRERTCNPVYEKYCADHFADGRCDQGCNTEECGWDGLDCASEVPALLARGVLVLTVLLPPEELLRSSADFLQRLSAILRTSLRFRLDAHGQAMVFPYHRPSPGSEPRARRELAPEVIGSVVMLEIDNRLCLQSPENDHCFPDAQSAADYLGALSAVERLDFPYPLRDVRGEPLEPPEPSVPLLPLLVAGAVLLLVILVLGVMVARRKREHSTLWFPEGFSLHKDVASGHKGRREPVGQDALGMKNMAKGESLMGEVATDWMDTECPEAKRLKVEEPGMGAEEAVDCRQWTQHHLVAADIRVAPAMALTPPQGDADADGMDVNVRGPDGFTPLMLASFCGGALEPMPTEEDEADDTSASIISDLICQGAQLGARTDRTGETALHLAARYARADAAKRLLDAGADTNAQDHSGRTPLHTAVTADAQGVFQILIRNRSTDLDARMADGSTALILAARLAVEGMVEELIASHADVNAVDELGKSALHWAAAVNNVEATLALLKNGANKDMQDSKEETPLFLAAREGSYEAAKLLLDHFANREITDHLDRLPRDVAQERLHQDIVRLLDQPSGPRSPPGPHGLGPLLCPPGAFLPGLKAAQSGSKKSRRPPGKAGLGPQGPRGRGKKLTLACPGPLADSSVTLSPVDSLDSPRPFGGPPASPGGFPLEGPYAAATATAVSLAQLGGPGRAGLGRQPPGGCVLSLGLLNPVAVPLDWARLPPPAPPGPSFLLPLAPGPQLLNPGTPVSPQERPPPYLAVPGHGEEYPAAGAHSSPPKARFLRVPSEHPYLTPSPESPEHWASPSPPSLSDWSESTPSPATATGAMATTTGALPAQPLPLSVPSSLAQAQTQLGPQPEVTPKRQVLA
Assay [20] is described as follows: small-molecule microarray binders of probe aEGFR, primary screen, biochemical, biotinylated probe, 635/667 nm fluorescence (AID 1097).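 Further: probe is a biotinylated anti-EGFR antibody binding compounds printed on slides; score combines fluorescence near 667 nm and signal to noise of each spot.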 The settings on record: higher = more signal.

Chain of Neurogenic locus notch homolog protein 2 (Homo sapiens) (Q04721 whole entry, looked up, canonical isoform): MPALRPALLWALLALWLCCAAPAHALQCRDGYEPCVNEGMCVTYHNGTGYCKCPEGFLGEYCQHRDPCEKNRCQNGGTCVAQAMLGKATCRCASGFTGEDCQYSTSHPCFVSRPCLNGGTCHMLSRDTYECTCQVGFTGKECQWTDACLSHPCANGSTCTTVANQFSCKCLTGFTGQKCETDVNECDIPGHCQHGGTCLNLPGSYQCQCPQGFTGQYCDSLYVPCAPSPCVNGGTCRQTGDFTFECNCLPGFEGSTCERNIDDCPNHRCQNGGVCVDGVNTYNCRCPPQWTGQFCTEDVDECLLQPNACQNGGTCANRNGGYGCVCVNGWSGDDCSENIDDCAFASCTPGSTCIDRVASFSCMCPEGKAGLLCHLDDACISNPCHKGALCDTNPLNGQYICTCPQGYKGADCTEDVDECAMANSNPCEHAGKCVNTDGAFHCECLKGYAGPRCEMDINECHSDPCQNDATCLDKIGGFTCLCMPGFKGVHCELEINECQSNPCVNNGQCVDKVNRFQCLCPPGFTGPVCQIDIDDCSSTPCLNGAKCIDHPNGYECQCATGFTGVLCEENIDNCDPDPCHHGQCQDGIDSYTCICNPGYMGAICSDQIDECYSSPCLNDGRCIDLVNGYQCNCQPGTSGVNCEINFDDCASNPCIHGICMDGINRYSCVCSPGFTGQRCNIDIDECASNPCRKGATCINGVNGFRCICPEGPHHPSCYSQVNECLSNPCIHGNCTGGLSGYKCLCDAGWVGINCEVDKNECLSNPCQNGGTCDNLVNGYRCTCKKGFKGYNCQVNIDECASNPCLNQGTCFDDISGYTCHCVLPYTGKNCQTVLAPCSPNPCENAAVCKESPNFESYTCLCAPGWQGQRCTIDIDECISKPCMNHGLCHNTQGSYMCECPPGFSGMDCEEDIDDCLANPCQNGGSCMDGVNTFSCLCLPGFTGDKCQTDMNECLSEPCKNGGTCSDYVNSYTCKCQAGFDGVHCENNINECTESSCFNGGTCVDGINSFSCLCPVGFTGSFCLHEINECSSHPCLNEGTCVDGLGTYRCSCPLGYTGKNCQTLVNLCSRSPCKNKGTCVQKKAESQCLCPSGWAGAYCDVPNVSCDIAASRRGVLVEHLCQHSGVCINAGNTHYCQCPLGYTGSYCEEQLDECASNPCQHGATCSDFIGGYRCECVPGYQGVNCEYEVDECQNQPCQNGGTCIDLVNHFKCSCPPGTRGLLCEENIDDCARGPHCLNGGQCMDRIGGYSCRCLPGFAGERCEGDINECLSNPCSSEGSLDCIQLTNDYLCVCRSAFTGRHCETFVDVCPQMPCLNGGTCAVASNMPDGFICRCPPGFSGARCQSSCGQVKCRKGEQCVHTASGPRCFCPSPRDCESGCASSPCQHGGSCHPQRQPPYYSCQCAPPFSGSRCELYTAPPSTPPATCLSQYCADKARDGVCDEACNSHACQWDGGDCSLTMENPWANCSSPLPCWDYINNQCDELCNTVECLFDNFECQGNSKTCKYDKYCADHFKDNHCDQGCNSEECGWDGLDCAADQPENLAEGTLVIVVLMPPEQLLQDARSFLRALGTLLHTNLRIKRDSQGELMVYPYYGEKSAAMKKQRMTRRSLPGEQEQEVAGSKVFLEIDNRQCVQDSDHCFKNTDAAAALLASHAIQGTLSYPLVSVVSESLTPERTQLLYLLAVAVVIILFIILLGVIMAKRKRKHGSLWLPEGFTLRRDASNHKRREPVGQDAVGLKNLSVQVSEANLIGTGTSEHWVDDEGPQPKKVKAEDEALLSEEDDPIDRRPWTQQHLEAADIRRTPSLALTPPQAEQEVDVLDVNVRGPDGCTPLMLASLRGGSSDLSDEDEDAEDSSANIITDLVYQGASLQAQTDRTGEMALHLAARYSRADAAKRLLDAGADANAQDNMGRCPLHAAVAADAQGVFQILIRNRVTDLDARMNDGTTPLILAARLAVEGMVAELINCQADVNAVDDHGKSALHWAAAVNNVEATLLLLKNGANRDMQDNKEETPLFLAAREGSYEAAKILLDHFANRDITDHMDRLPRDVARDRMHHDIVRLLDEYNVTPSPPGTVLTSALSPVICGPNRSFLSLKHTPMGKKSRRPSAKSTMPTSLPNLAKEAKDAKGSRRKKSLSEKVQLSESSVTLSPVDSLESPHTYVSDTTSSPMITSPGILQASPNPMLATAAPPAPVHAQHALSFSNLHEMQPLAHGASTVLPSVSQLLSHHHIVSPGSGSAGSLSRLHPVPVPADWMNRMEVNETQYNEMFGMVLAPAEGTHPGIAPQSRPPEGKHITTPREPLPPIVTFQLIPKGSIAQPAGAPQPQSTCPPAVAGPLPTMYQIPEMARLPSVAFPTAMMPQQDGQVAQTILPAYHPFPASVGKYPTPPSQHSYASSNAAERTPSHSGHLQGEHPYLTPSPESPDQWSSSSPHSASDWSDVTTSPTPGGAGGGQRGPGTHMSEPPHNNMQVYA

With `COc1ccc(CCNC(=O)[C@@H]2c3ccccc3C(=O)N(C3CCCCC3)[C@H]2c2ccc(CO)cc2)cc1`, the composite z-score in assay [1] worked out at 0.0003; in [2], 1.3; in [3] it was 0.104; in assay [4], 0.329; in assay [5], 0.785; in assay [6], 1.05. Also, the composite z-score in assay [7] is 1.24; in [9], 0.246; in [10] it was -0.0645; in [11], 0.399; in [15], 3.07; in [17], -0.0671. Besides, the composite z-score is -0.282 in assay [18], 0.366 in assay [19] and -0.0972 in [20]. Moreover, the z-score in assay [8] is -0.335 (inactive); in [12] it was -0.395 (inactive); in [13] it was -0.838 (inactive); in [14], 0.584 (inactive); in assay [16], -1.14 (inactive).

With `CCCC[C@@H](O)C1=C(COC)C[C@H]2C(=O)N(C)C(=O)[C@H]2[C@H]1CO`, the composite z-score in assay [1] was -0.439; in [2], 0.131; in assay [3], -0.176; in assay [4], 0.466; in [5] it was -0.02; in assay [6], -0.321. Further, the composite z-score is -0.282 in [7]; 0.0794 in assay [9]; -0.16 in assay [10]; 0.0449 in assay [11]; -0.419 in assay [15]; -0.353 in [17]. The composite z-score in assay [18] is 0.578; in assay [19], -0.277; in assay [20], -0.156. For the same compound, the z-score in [8] was -1.21 (inactive); in assay [12] it was -2.33 (inactive); in assay [13], -1.77 (inactive); in assay [14] it was -1.21 (inactive); in assay [16] it was 1.1 (inactive).

As to `C=C(C(=O)CC[C@H](OC(=O)c1ccccc1-c1ccccc1C(=O)O)c1cccc(OCCO)c1)C(C)C`, the composite z-score in assay [1] was -0.337; in assay [2], -0.062; in assay [3], -0.109; in [4], 0.211; in [5], -0.275; in assay [6], 0.262. Also, the composite z-score in assay [7] was 0.0799; in assay [9], -0.224; in assay [10] it was -0.134; in assay [11] it was 0.0697; in assay [15], -0.138; in assay [17], -0.191. The composite z-score in assay [18] was 0.437; in assay [19], 0.324; in assay [20], -0.18. Moreover, the z-score was -0.0752 (inactive) in [8]; 0.521 (inactive) in assay [12]; -0.561 (inactive) in assay [13]; -0.518 (inactive) in assay [14]; -0.164 (inactive) in assay [16].

As for `COC(=O)[C@@]1(Cc2ccccc2)[C@H]2c3cc(C(=O)N(C)C)n(Cc4ccc(C)o4)c3C[C@H]2CN1C(=O)c1ccccc1`, the composite z-score was 1.97 in assay [1]; 0.6 in assay [2]; 0.632 in [3]; 0.685 in assay [4]; 1.36 in assay [5]; 1.47 in assay [6]. For the same compound, the composite z-score in assay [7] was 1.15; in [9], 1.91; in [10], 0.414; in [11], 0.163; in [15], 2.93; in [17], 0.746. Further, the composite z-score was -0.471 in assay [18], 1.13 in assay [19] and 0.667 in [20]. In addition, the z-score in [8] is 0.495 (inactive); in [12], 1.07 (inactive); in assay [13] it was 0.65 (inactive); in [14] it was 0.982 (inactive); in assay [16], -1.64 (inactive).

Consider `NC(=O)NCC#Cc1ccc2c(c1)[C@]1(C(=O)N2)[C@H](c2ccccc2OCCO)N2[C@H](c3ccccc3)[C@H](c3ccccc3)OC(=O)[C@H]2[C@@H]1C(=O)O`, for which the composite z-score in assay [1] was 0.129; in assay [2] it was 0.443; in [3] it was -0.0383; in assay [4], -0.0167; in assay [5], -0.243; in [6], 1.11. Also, the composite z-score was -0.0034 in [7]; -0.362 in assay [9]; -0.438 in [10]; 0.507 in assay [11]; 1.31 in assay [15]; -0.0201 in [17]. Further, the composite z-score in assay [18] was 0.192; in [19], -0.199; in assay [20] it was -0.185. The z-score in assay [8] is 0.233 (inactive); in assay [12], 0.798 (inactive); in [13] it was -0.602 (inactive); in assay [14], -0.675 (inactive); in assay [16], 1.4 (inactive).
